According to the supplement of paper PMC10849652:
Targets with a hit are over-represented here; the source holds about 8,800 in all. About 0.5% of all pairs of compound and target were hits.

Columns and labels:
Experiment in all cases: log2 fold change, soluble protein after heating vs DMSO (PISA); higher = thermal stabilisation; K562 lysate, 10 uM; active = over 0.2 and 3.5 SD of the protein, either way, in both replicates (recomputed)
vemurafenib = compound: CCCS(=O)(=O)Nc1ccc(F)c(C(=O)c2c[nH]c3ncc(-c4ccc(Cl)cc4)cc23)c1F [vemurafenib]
Outline: (§1)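 Following dounce homogenisation of K562 pellets in PBS pH 7.4 with 1 mM MgCl2, crude extract at 1 mg/mL protein was incubated for 30 min with 10 μM compound. Aliquots were then heated for 3 min over 48°C-58°C and pooled, NP-40 was added to 0.5% at 4°C, and soluble protein was recovered as the supernatant at 21,000xg for 90 min. Channel-sum-equalised TMTpro 16plex LC-MS/MS quantified this protein. Each value, from duplicates, is a log-two fold change in thermal stability relative to solvent controls.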

[1] = compound: CCCS(=O)(=O)Nc1ccc(F)c(C(=O)c2c[nH]c3ncc(Cl)cc23)c1F
Outline: as §1

barasertib = compound: CCN(CCCOc1ccc2c(Nc3cc(CC(=O)Nc4cccc(F)c4)[nH]n3)ncnc2c1)CCOP(=O)(O)O [barasertib]
Outline: as §1

[2] = compound: CC[C@@H]1C(=O)N(C)c2cnc(Nc3ccc(C(=O)NC4CCN(C)CC4)cc3OC)nc2N1C1CCCC1
Outline: as §1

volasertib = compound: CC[C@@H]1C(=O)N(C)c2cnc(Nc3ccc(C(=O)N[C@H]4CC[C@H](N5CCN(CC6CC6)CC5)CC4)cc3OC)nc2N1C(C)C [volasertib]
Outline: as §1

[3] = compound: CCn1c(C(=O)N(C2CC2)C2CC2)cc2c3c(ncn3C)c(Nc3cc(C)n(C)n3)nc21
Outline: as §1

[4] = compound: CCn1cc(-c2ccnc3[nH]c(-c4cccc(CN(C)C)c4)cc23)c(-c2ccc(NC(=O)N(C)C)cc2)n1
Outline: as §1

[5] = compound: CN1CCC(CNc2ccc3ncc(-c4cccc(OC(F)(F)F)c4)n3n2)CC1
Outline: as §1

saracatinib = compound: CN1CCN(CCOc2cc(OC3CCOCC3)c3c(Nc4c(Cl)ccc5c4OCO5)ncnc3c2)CC1 [saracatinib]
Outline: as §1

sotrastaurin = compound: CN1CCN(c2nc(C3=C(c4c[nH]c5ccccc45)C(=O)NC3=O)c3ccccc3n2)CC1 [sotrastaurin]
Outline: as §1

Measured: log2 fold change

RPL37A (UniProt P61513)
inactive: vemurafenib 0.003 | [1] -0.002 | barasertib -0.013 | [2] -0.01 | volasertib -0.015 | [3] -0.044 | [5] -0.158 | saracatinib -0.035 | sotrastaurin -0.138
active: [4] 0.371

SERPINI1 (UniProt Q99574)
inactive: vemurafenib 0.027 | [1] 0.008 | barasertib -0.006 | [2] 0.024 | volasertib -0.001 | [3] 0.03 | [4] 0.001 | [5] 0.069 | saracatinib 0 | sotrastaurin 0.016

RPN2 (UniProt P04844)
Sequence of UniProt P04844 (P04844 whole entry, looked up): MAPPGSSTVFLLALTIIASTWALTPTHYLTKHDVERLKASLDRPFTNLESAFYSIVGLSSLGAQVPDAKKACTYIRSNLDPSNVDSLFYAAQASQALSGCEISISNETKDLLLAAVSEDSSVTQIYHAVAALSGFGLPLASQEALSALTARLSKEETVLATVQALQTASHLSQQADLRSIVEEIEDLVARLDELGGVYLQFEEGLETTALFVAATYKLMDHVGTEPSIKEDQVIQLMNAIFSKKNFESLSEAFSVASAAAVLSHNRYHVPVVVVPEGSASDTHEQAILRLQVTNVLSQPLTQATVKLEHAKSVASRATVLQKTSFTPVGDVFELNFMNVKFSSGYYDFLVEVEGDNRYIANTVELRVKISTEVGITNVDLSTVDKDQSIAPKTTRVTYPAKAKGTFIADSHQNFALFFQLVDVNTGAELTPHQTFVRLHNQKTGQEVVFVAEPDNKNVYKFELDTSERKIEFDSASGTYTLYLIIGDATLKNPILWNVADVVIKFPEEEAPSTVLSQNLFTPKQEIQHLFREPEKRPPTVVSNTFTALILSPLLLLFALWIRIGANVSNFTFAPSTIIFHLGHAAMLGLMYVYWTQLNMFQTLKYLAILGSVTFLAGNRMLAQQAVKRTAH
inactive: vemurafenib 0.009 | [1] 0.008 | barasertib 0.019 | [2] 0 | volasertib 0.003 | [3] -0.003 | [4] -0.084 | [5] 0.033 | saracatinib 0.008 | sotrastaurin 0.008

RPL28 (UniProt P46779)
inactive: vemurafenib 0 | [1] -0.016 | barasertib -0.049 | [2] -0.001 | volasertib 0.006 | [3] -0.017 | [5] -0.066 | saracatinib -0.011 | sotrastaurin -0.038
active: [4] 0.278

RAD51C (UniProt O43502)
Sequence of UniProt O43502 (O43502 whole entry, looked up): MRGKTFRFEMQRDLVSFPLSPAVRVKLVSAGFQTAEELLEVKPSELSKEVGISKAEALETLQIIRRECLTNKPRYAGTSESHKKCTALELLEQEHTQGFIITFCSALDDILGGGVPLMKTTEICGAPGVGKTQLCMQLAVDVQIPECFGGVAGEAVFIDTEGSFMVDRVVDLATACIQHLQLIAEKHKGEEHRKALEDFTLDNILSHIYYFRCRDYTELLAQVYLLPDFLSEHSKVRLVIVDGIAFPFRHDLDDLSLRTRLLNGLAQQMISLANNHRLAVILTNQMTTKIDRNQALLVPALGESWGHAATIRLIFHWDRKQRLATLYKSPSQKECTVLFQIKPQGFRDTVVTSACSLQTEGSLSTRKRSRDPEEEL
inactive: vemurafenib -0.067 | [1] -0.01 | barasertib -0.011 | [2] -0.017 | volasertib 0.046 | [3] -0.038 | [4] -0.027 | [5] 0.027 | saracatinib 0.01 | sotrastaurin 0.027

SEC16A isoform 5 (UniProt O15027)
inactive: vemurafenib 0.03 | [1] 0.019 | barasertib 0.021 | [2] 0.038 | volasertib -0.028 | [3] 0.006 | [4] 0.008 | [5] -0.037 | saracatinib 0.013 | sotrastaurin -0.01

SEC24D isoform 2 (UniProt O94855)
inactive: vemurafenib -0.039 | [1] 0.027 | barasertib -0.002 | [2] -0.032 | volasertib -0.032 | [3] -0.011 | [4] -0.001 | [5] -0.009 | saracatinib 0.005 | sotrastaurin -0.025

RABEPK (UniProt Q7Z6M1)
Sequence of UniProt Q7Z6M1 (Q7Z6M1 whole entry, looked up): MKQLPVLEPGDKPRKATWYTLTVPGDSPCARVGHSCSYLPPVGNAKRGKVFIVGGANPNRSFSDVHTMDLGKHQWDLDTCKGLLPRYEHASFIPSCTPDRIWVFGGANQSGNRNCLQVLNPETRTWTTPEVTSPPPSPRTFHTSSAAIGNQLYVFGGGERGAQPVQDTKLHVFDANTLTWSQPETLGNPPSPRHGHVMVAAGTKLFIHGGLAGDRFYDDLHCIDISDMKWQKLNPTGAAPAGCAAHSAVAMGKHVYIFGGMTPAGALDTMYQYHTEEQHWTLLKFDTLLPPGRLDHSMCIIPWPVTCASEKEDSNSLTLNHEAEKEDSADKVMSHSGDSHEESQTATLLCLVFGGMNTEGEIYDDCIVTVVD
inactive: vemurafenib -0.024 | [1] 0.003 | barasertib -0.066 | [2] 0.014 | volasertib -0.006 | [3] -0.021 | [4] 0.015 | [5] 0.011 | saracatinib -0.02 | sotrastaurin -0.028

RPL36AL (UniProt Q969Q0)
inactive: vemurafenib -0.039 | [1] 0.012 | barasertib -0.009 | [2] -0.04 | volasertib -0.013 | [3] 0.076 | [4] -0.076 | [5] -0.004 | saracatinib -0.091 | sotrastaurin -0.032

RBBP7 (UniProt Q16576)
inactive: vemurafenib 0.044 | [1] -0.021 | barasertib -0.072 | [2] -0.017 | volasertib -0.004 | [3] -0.002 | saracatinib 0.021 | sotrastaurin 0.043

SCO2 (UniProt O43819)
inactive: vemurafenib -0.064 | [1] 0.054 | barasertib 0.019 | [2] -0.075 | volasertib -0.028 | [3] -0.087 | [4] -0.235 | [5] 0.076 | saracatinib -0.046 | sotrastaurin 0.003

RDH14 (UniProt Q9HBH5)
inactive: vemurafenib 0.038 | [1] 0.026 | barasertib -0.007 | [2] -0.076 | volasertib -0.022 | [3] 0.009 | [4] -0.228 | [5] 0.061 | saracatinib -0.015 | sotrastaurin 0.074

RUFY2 isoform 1 (UniProt Q8WXA3)
inactive: vemurafenib 0.01 | barasertib -0.206 | [2] 0.038 | [3] -0.026 | [4] -0.009 | [5] -0.178 | sotrastaurin 0.001

RALGAPB isoform 3 (UniProt Q86X10)
inactive: barasertib -0.005 | [2] -0.076 | [4] -0.139 | [5] 0.004 | saracatinib -0.343

RYR1 (UniProt P21817)
inactive: [1] -0.038 | barasertib 0.041 | [2] 0.07 | volasertib -0.049 | [3] -0.053 | [4] 0.045 | [5] 0.03 | saracatinib 0.057 | sotrastaurin 0.091

SCNM1 (UniProt Q9BWG6)
inactive: [1] 0.012 | [2] 0.122 | [3] 0.099 | [4] -0.033 | [5] -0.005 | saracatinib -0.092 | sotrastaurin -0.023
active: volasertib 0.372

RAD54L (UniProt Q92698)
inactive: [1] -0.054 | barasertib 0.012 | volasertib 0.015 | [3] 0.005 | [5] 0.648 | saracatinib 0.095
active: [4] -2.19

RNF170 (UniProt Q96K19)
inactive: vemurafenib -0.08 | [1] 0.02 | barasertib 0.189 | volasertib -0.131 | [4] -0.015 | [5] 0.09 | saracatinib -0.201

RPS6KA3 (UniProt P51812)
inactive: vemurafenib 0.031 | [1] 0.005 | barasertib -0.003 | volasertib -0.026 | [3] 0.133 | [4] -0.014 | [5] 0.093 | saracatinib 0.078 | sotrastaurin 0.037

QSER1, A0A3B3IRW6
inactive: vemurafenib -0.042 | [1] 0.045 | [2] -0.044 | volasertib -0.028 | [3] 0.043 | saracatinib -0.036 | sotrastaurin -0.014

RNPC3 (UniProt Q96LT9)
inactive: [1] -0.02 | volasertib 0.019 | [3] -0.119 | [4] -0.009 | [5] -0.032 | saracatinib -0.022 | sotrastaurin -0.074

RAD17 (UniProt O75943)
inactive: vemurafenib -0.091 | barasertib 0.131 | [2] 0.017 | [3] 0.07 | [4] -0.214 | [5] -0.027 | saracatinib 0.042 | sotrastaurin -0.004

SEC16A isoform 3 (UniProt O15027)
inactive: [3] 0.231 | saracatinib 0.068

RBM45 (UniProt Q8IUH3)
Sequence of UniProt Q8IUH3 (Q8IUH3 whole entry, looked up): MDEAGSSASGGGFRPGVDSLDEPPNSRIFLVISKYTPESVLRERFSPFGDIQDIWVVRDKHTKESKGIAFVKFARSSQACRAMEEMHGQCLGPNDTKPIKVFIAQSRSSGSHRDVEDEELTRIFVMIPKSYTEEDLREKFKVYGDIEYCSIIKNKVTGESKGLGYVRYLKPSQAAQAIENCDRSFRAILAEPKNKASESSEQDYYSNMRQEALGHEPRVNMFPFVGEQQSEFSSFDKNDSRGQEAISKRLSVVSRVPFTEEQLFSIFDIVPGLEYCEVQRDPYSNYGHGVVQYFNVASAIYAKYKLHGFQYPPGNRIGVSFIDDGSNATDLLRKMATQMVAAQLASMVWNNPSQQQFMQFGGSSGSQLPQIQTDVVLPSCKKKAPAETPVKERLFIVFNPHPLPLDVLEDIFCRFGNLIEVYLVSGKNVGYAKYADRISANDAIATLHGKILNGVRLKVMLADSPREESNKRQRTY
inactive: [1] 0.12 | volasertib -0.207 | [4] 0.128 | [5] -0.015 | sotrastaurin 0.077

RLIM (UniProt Q9NVW2)
inactive: barasertib 0.065 | sotrastaurin -0.055

SATB2 (UniProt Q9UPW6)
Sequence of UniProt Q9UPW6 (Q9UPW6 whole entry, looked up): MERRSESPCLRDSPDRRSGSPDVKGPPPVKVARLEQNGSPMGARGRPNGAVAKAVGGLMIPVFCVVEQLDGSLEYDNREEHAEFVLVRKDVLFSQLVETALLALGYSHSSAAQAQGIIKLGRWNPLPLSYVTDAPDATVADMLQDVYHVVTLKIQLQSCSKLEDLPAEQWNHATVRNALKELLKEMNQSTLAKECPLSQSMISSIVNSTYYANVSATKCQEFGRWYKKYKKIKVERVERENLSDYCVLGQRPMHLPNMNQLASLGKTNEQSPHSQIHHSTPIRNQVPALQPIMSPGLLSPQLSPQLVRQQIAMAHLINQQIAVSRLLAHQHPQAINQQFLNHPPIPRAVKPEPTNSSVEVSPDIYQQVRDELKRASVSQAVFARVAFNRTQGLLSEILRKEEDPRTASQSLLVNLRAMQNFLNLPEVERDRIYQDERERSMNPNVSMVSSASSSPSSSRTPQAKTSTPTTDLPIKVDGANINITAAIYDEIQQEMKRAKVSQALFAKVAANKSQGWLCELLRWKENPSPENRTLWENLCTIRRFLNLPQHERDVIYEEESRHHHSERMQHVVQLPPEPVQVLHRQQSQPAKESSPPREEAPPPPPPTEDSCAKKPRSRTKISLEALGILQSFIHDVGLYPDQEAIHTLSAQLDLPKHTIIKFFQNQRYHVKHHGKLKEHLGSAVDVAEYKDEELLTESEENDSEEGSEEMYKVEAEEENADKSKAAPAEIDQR
inactive: vemurafenib 0.002 | [1] 0 | [2] 0.023 | volasertib 0.007 | [3] 0.009 | [4] 0.074 | [5] 0.016 | saracatinib -0.026 | sotrastaurin 0.032

RNF24 isoform 2 (UniProt Q9Y225)
inactive: barasertib 0.122 | [4] 0.033 | [5] -0.084 | sotrastaurin 0.025

RFWD3 (UniProt Q6PCD5)
Sequence of UniProt Q6PCD5 (Q6PCD5 whole entry, looked up): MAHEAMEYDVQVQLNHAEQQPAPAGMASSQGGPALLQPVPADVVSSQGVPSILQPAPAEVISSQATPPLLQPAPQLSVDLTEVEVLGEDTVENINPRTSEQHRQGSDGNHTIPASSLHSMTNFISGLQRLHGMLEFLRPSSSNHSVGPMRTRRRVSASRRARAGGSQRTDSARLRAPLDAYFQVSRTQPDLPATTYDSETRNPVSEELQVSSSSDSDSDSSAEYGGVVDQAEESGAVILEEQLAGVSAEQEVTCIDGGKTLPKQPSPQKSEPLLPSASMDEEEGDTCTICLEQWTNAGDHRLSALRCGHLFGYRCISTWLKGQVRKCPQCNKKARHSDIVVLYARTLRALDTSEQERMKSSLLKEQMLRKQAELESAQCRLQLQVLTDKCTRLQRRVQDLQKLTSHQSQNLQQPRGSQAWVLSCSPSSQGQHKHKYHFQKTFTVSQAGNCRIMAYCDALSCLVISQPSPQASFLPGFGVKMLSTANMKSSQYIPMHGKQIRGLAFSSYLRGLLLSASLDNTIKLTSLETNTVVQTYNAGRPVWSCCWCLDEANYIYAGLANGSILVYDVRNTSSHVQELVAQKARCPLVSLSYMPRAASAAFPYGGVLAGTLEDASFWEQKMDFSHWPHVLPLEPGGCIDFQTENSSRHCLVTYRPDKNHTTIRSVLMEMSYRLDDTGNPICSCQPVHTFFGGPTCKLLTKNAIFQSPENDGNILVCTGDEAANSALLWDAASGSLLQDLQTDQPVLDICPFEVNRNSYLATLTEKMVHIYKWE
inactive: vemurafenib -0.073 | barasertib 0.004 | [2] -0.011 | [3] -0.062 | [4] -0.087 | [5] -0.055 | saracatinib -0.036 | sotrastaurin -0.017

RECQL4 (UniProt O94761)
inactive: vemurafenib -0.019 | barasertib 0.1 | [2] 0.054 | [3] 0.043 | [4] -0.254 | [5] -0.026 | saracatinib 0.043 | sotrastaurin -0.017

S100A6 (UniProt P06703)
inactive: vemurafenib 0.036 | [1] 0.124 | [2] -0.027 | volasertib 0.048 | [3] -0.094 | [4] 0.03 | [5] -0.139 | sotrastaurin -0.033
active: saracatinib 0.715

RNF17 (UniProt Q9BXT8)
inactive: [1] 0.022 | barasertib 0.133 | [2] 0.099 | volasertib 0.066 | [3] -0.035 | [4] 0.113 | [5] -0.421 | saracatinib 0.257 | sotrastaurin 0.046

RHOU (UniProt Q7L0Q8)
Sequence of UniProt Q7L0Q8 (Q7L0Q8 whole entry, looked up): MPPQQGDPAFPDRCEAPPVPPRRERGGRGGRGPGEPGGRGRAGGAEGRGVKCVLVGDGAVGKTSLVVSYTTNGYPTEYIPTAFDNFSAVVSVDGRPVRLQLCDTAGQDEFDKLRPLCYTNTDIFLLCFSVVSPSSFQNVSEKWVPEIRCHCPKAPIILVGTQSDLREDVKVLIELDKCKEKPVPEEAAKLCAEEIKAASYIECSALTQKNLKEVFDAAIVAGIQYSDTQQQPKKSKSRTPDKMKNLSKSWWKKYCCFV
inactive: vemurafenib -0.04 | [1] -0.059 | [2] -0.122 | volasertib 0.008 | [3] -0.006 | [4] 0.173 | [5] 0.015 | saracatinib -0.027 | sotrastaurin 0.036

RNASEH2B, A0A1B0GUE7
inactive: [1] -0.061 | volasertib -0.064

RDH11 (UniProt Q8TC12)
inactive: vemurafenib 0.055 | [1] 0.088 | [2] -0.115 | volasertib -0.13 | [3] 0.069 | [4] -0.213 | [5] 0.082 | saracatinib 0.021 | sotrastaurin 0.022

RNF2 (UniProt Q99496)
active: [4] 0.557 | [5] -0.399
inactive: vemurafenib -0.03 | [2] -0.03 | [3] 0.061 | saracatinib -0.004 | sotrastaurin -0.002

RNASEH1 (UniProt O60930)
inactive: [4] -0.023 | [5] -0.002

RNF149 (UniProt Q8NC42)
inactive: vemurafenib -0.026 | [1] -0.15 | barasertib 0.026 | volasertib -0.063 | [3] -0.162 | [4] 0.343 | [5] 0.02 | saracatinib 0.021 | sotrastaurin -0.081

ROBO2 isoform 3 (UniProt Q9HCK4)
active: [3] 0.523
inactive: [1] 0.071 | volasertib 0.045 | sotrastaurin -0.001

RPS6KA5 (UniProt O75582)
inactive: vemurafenib -0.048 | [1] -0.073 | [2] 0.059 | volasertib -0.182 | [3] 0.005 | [4] -0.116 | [5] 0.087 | saracatinib -0.071 | sotrastaurin 0.185

SERAC1 (UniProt Q96JX3)
inactive: barasertib 0.142 | [2] 0.1 | [4] -0.061 | [5] 0.051 | saracatinib -0.096

SELENOK (UniProt Q9Y6D0)
active: [5] 0.529
inactive: vemurafenib -0.034 | [1] -0.004 | barasertib -0.022 | volasertib 0.062 | [4] -0.593 | saracatinib -0.021

RBM4 isoform 3 (UniProt Q9BWF3)
inactive: sotrastaurin 0.074

SEMA4G isoform 2 (UniProt Q9NTN9)
Sequence of UniProt Q9NTN9 (Q9NTN9 whole entry, looked up): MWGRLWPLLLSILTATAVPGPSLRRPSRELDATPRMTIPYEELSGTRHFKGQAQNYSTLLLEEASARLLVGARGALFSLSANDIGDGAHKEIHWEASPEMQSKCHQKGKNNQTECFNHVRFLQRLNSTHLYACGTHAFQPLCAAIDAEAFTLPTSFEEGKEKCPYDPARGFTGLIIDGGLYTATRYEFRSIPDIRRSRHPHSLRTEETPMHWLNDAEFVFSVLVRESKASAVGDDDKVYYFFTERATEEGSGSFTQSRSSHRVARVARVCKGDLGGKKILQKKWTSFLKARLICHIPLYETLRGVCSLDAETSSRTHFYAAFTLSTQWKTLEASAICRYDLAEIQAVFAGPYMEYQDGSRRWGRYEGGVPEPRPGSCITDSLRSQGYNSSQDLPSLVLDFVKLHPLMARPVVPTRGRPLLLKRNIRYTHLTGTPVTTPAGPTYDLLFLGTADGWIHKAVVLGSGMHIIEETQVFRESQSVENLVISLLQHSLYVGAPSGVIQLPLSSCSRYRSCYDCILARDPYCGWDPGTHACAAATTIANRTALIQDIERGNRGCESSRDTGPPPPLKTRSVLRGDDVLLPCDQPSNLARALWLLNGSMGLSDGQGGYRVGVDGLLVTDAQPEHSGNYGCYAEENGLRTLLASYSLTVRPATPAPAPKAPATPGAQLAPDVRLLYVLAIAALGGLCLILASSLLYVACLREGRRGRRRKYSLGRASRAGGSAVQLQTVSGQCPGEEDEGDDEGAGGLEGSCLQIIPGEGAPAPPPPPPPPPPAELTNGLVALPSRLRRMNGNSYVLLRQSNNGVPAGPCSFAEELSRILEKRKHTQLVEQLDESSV
inactive: vemurafenib 0.042 | [2] -0.059 | [4] -0.072 | [5] 0.04 | saracatinib -0.227 | sotrastaurin 0.004

SEC16A isoform 2 (UniProt O15027)
inactive: [3] -0.204

RXRA (UniProt P19793)
Sequence of UniProt P19793 (P19793 whole entry, looked up): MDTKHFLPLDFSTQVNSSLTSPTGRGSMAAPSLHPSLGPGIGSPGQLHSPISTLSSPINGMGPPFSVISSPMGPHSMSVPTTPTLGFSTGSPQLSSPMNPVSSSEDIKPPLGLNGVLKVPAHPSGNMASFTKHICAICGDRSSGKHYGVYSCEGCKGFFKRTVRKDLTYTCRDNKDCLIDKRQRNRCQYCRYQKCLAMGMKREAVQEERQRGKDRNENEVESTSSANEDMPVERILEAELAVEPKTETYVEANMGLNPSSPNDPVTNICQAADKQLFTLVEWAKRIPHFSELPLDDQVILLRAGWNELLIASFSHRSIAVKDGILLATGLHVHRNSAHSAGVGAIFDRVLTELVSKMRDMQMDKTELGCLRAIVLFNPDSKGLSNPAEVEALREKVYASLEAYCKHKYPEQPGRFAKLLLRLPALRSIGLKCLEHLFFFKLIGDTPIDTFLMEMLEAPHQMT
active: [4] -0.359
inactive: [1] -0.121 | volasertib 0.026 | [3] -0.061 | [5] 0.13 | saracatinib -0.093 | sotrastaurin 0.013

RMI2 (UniProt Q96E14)
inactive: vemurafenib 0.239 | [2] -0.109 | [3] -0.007 | saracatinib -0.008 | sotrastaurin -0.01
